We go through 22 molecules from PubChem BioAssay.

Assay [1] is described as follows: sensitizers of A549 cells to miR-34 induction, primary screen, imaging, A549 dox-inducible miR-34, nuclei and caspase counts (AID 1347080;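 active = compounds whose cell count with miR-34 switched on is under 0.7 times the count with it off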). To be noted: A549 miR-34 inducible, Hoechst nuclei count, 48 h.
A short description of assay [2]: survival rescue of mitochondrial mutant cells in low glucose, primary screen, MELAS cybrids, Rieske KO mouse fibroblasts, CellTiter-Glo (AID 1508586).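 Note: z relative to plate mean and SD of compound and empty wells.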
Where [3] appears, read: stronger effect = lower value, cell number ratio, induced over uninduced.
[4] abbreviates: measured here: relative caspase fold change +Dox/-Dox.
The mark [5] stands for this setting: measured here: total cells with miR-34 induction, stronger effect = lower value.
Where [6] appears, read: measured here: total cells without miR-34 induction.
Setting [7] is: MELAS cybrid survival, CellTiter-Glo 48 h, stronger effect = higher value.
Setting [8] is: Rieske KO mouse fibroblast survival, CellTiter-Glo 72 h.

Activity calls are given as the source filed them.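 Rule for the calls, unless noted: active = mean z-score across replicates of 1.96 or higher in either the MELAS or the Rieske mutant cell line; inactive = the rest.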
Note: test concentration not given here.

Consider `COc1cc2c(cc1OC)CC(=O)N(CCCN(C)CC1Cc3cc(OC)c(OC)cc31)CC2` (configuration not stated), for which the fold change in assay [1] (setting [3]) was 0.865 (inactive); in assay [1] (setting [4]) it was 1.23. The cell count in assay [1] (setting [5]) amounted to 8090; in assay [1] (setting [6]), 9350. Besides, the values for the z-score in assay [2] (setting [7]) and in assay [2] (setting [8]) were -0.285 (inactive) and 0.346, respectively.
As for `CC[C@]1(O)C[C@@H]2CN(CCc3c([nH]c4ccccc34)[C@@](C(=O)OC)(c3cc4c(cc3OC)N(C=O)[C@@H]3[C@@]45CCN4CC=C[C@@](CC)(C(OC(C)=O)[C@]3(O)C(=O)OC)[C@H]45)C2)C1` (some centres not stated), the fold change in assay [1] (setting [3]) was 1.22 (inactive); in assay [1] (setting [4]) it was 0.801. For the same molecule, the values for the cell count in assay [1] (setting [5]) and in assay [1] (setting [6]) were 1340 and 1100, respectively. Moreover, the values for the z-score in assay [2] (setting [7]) and in assay [2] (setting [8]) were 0.317 (inactive) and -1.38, respectively.
For `CCN1CCN(C(=O)NC(C(=O)NC2C(=O)N3C(C(=O)O)=C(CSc4nnnn4C)CS[C@H]23)c2ccc(O)cc2)C(=O)C1=O` (some centres not stated), the fold change in assay [1] (setting [3]) was 0.907 (inactive); in assay [1] (setting [4]) it was 0.724. Also, the cell count is 7730 in assay [1] (setting [5]) and 8520 in assay [1] (setting [6]). Moreover, the results for the z-score in assay [2] (setting [7]) and in assay [2] (setting [8]) were 0.121 (inactive) and 0.0185, respectively.
On to `Cc1onc(-c2ccccc2Cl)c1C(=O)NC1C(=O)N2C(C(=O)O)C(C)(C)S[C@@H]12` (some centres not stated), for which the fold change in assay [1] (setting [3]) was 0.964 (inactive); in assay [1] (setting [4]), 0.778. For the same molecule, the cell count is 9670 in assay [1] (setting [5]) and 10000 in assay [1] (setting [6]). Besides, the z-score in assay [2] (setting [7]) is -0.365 (inactive); in assay [2] (setting [8]), 0.485.
For `Cc1cc(C=C2SC(=S)NC2=O)c(C)n1-c1cccnc1`, the results for the fold change in assay [1] (setting [3]) and in assay [1] (setting [4]) were 0.889 (inactive) and 0.503, respectively. For the same molecule, the cell count in assay [1] (setting [5]) is 7760; in assay [1] (setting [6]), 8720. Also, the figures for the z-score in assay [2] (setting [7]) and in assay [2] (setting [8]) were -0.359 (inactive) and -0.24, respectively.
As to `CC(C)CC(NC(=O)C(Cc1ccccc1)NC(=O)c1cnccn1)B(O)O` (configuration not stated), the fold change in assay [1] (setting [3]) is 0.948 (inactive); in assay [1] (setting [4]), 0.953. Besides, the results for the cell count in assay [1] (setting [5]) and in assay [1] (setting [6]) were 1020 and 1080, respectively. The figures for the z-score in assay [2] (setting [7]) and in assay [2] (setting [8]) were -0.496 (inactive) and -2.5, respectively.
For the molecule `COc1cc(=C2C=c3ccccc3=N2)[nH]c1=Cc1[nH]c(C)cc1C`, the fold change was 1.1 (inactive) in assay [1] (setting [3]) and 0.895 in assay [1] (setting [4]). In addition, the values for the cell count in assay [1] (setting [5]) and in assay [1] (setting [6]) were 1770 and 1620, respectively. Moreover, the z-score in assay [2] (setting [7]) was 2.25 (active); in assay [2] (setting [8]), -2.31.
Take `CCN(CC)CCOC(=O)c1ccc(N)cc1Cl`: the values for the fold change in assay [1] (setting [3]) and in assay [1] (setting [4]) were 0.9 (inactive) and 1.29, respectively. The cell count in assay [1] (setting [5]) came out at 9150; in assay [1] (setting [6]), 10200. Besides, the z-score in assay [2] (setting [7]) was -0.309 (inactive); in assay [2] (setting [8]), -0.153.
Regarding `O=C(NN=Cc1ccc(O)c(O)c1)c1cc2ccccc2cc1O`, the fold change in assay [1] (setting [3]) is 0.949 (inactive); in assay [1] (setting [4]), 0.497. The cell count in assay [1] (setting [5]) came to 8120; in assay [1] (setting [6]), 8550. The z-score in assay [2] (setting [7]) was -0.481 (inactive); in assay [2] (setting [8]), 0.559.
In the case of `CCN1CCN(Cc2ccc(-c3cc4c(NC(C)c5ccccc5)ncnc4[nH]3)cc2)CC1` (configuration not stated), the fold change is 1.04 (inactive) in assay [1] (setting [3]) and 0.932 in assay [1] (setting [4]). Also, the cell count is 3430 in assay [1] (setting [5]) and 3280 in assay [1] (setting [6]). Moreover, the figures for the z-score in assay [2] (setting [7]) and in assay [2] (setting [8]) were -0.0772 (inactive) and 0.518, respectively.
In the case of `CCN=C1N[C@@H]2C(O)C(O)C(CO)O[C@@H]2S1` (some centres not stated), the fold change in assay [1] (setting [3]) was 0.935 (inactive); in assay [1] (setting [4]), 0.487. Further, the cell count in assay [1] (setting [5]) was determined as 8710; in assay [1] (setting [6]) it was 9320. Further, the z-score in assay [2] (setting [7]) is -0.533 (inactive); in assay [2] (setting [8]), -0.988.
Consider `NC(Cc1cc(I)c(Oc2cc(I)c(O)c(I)c2)c(I)c1)C(=O)O` (configuration not stated), for which the fold change in assay [1] (setting [3]) was 0.891 (inactive); in assay [1] (setting [4]), 1.04. Further, the cell count was found to be 8130 in assay [1] (setting [5]) and 9130 in assay [1] (setting [6]). Moreover, the z-score was -0.238 (inactive) in assay [2] (setting [7]) and -1.06 in assay [2] (setting [8]).
Regarding `CN(C)C(=O)C(O)C(Cc1ccccc1)NC(=O)c1cc2cc(Cl)ccc2[nH]1` (configuration not stated), the fold change was 0.959 (inactive) in assay [1] (setting [3]) and 0.88 in assay [1] (setting [4]). Besides, the cell count in assay [1] (setting [5]) was 8860; in assay [1] (setting [6]) it was 9230. Also, the z-score in assay [2] (setting [7]) was -0.337 (inactive); in assay [2] (setting [8]), 0.715.
In the case of `O=C(NS(=O)(=O)c1ccc(Br)s1)c1ccc(Cl)cc1Cl`, the fold change in assay [1] (setting [3]) is 0.902 (inactive); in assay [1] (setting [4]), 0.488. For the same molecule, the cell count in assay [1] (setting [5]) was 7360; in assay [1] (setting [6]), 8160. The z-score was -0.252 (inactive) in assay [2] (setting [7]) and -0.754 in assay [2] (setting [8]).
As to `CC(CCC(=O)O)C1CC[C@H]2[C@@H]3CC[C@@H]4CC(O)CC[C@]4(C)[C@H]3CC[C@]12C` (some centres not stated), the results for the fold change in assay [1] (setting [3]) and in assay [1] (setting [4]) were 0.884 (inactive) and 1.13, respectively. Besides, the figures for the cell count in assay [1] (setting [5]) and in assay [1] (setting [6]) were 7640 and 8650, respectively. The figures for the z-score in assay [2] (setting [7]) and in assay [2] (setting [8]) were -0.0806 (inactive) and -0.272, respectively.
`N#Cc1cc(CN2CCC(Nc3ncnc4sc(Cl)cc34)CC2)ccc1F`: the fold change was 0.932 (inactive) in assay [1] (setting [3]) and 0.447 in assay [1] (setting [4]). Further, the figures for the cell count in assay [1] (setting [5]) and in assay [1] (setting [6]) were 6280 and 6740, respectively. The z-score is -0.501 (inactive) in assay [2] (setting [7]) and -0.555 in assay [2] (setting [8]).
`CCC1OC(=O)C(C)C(OC2C[C@@](C)(OC)C(O)C(C)O2)C(C)C(OC2OC(C)CC(N(C)C)C2O)[C@@](C)(O)CC(C)C(=O)C(C)C(O)[C@]1(C)O` (some centres not stated): the fold change in assay [1] (setting [3]) was 0.879 (inactive); in assay [1] (setting [4]), 1.14. In addition, the cell count in assay [1] (setting [5]) worked out at 7750; in assay [1] (setting [6]), 8820. For the same molecule, the z-score in assay [2] (setting [7]) was -0.0604 (inactive); in assay [2] (setting [8]), 0.782.
Regarding `COc1ccc(CC(NC(=O)C(C)NC(=O)CN2CCOCC2)C(=O)NC(Cc2ccccc2)C(=O)[C@]2(C)CO2)cc1` (some centres not stated), the fold change in assay [1] (setting [3]) is 1.43 (inactive); in assay [1] (setting [4]) it was 1. For the same molecule, the cell count turned out to be 990 in assay [1] (setting [5]) and 690 in assay [1] (setting [6]). Besides, the z-score in assay [2] (setting [7]) is -0.544 (inactive); in assay [2] (setting [8]), -7.62.
In the case of `OC(CC1c2ccccc2-c2cncn21)C1CCCCC1` (configuration not stated), the fold change in assay [1] (setting [3]) is 0.992 (inactive); in assay [1] (setting [4]) it was 0.351. Further, the cell count stood at 8340 in assay [1] (setting [5]) and 8410 in assay [1] (setting [6]). Also, the z-score in assay [2] (setting [7]) was -0.436 (inactive); in assay [2] (setting [8]), -0.0844.
As to `C[C@@H]1COc2c(N3CCN(C)CC3)c(F)cc3c(=O)c(C(=O)O)cn1c23`, the fold change in assay [1] (setting [3]) is 0.906 (inactive); in assay [1] (setting [4]), 0.634. The cell count in assay [1] (setting [5]) was 8330; in assay [1] (setting [6]), 9190. Also, the values for the z-score in assay [2] (setting [7]) and in assay [2] (setting [8]) were -0.0742 (inactive) and 0.213, respectively.
In the case of `CC(C)CC(CC(=O)NO)C(=O)NC(Cc1ccc2ccccc2c1)C(=O)NC(C)C(=O)NCCN` (configuration not stated), the fold change in assay [1] (setting [3]) is 0.928 (inactive); in assay [1] (setting [4]), 0.561. Also, the cell count in assay [1] (setting [5]) was determined as 8260; in assay [1] (setting [6]), 8900. The z-score in assay [2] (setting [7]) is -0.492 (inactive); in assay [2] (setting [8]), -0.379.
Take `CC(CCC(=O)O)[C@@H]1CC[C@H]2[C@@H]3C(O)C[C@@H]4CC(O)CC[C@]4(C)[C@@H]3CC[C@]12C` (some centres not stated): the fold change was 0.828 (inactive) in assay [1] (setting [3]) and 0.703 in assay [1] (setting [4]). The values for the cell count in assay [1] (setting [5]) and in assay [1] (setting [6]) were 7430 and 8980, respectively. Besides, the results for the z-score in assay [2] (setting [7]) and in assay [2] (setting [8]) were -0.242 (inactive) and 0.0686, respectively.
